Active and inactive are the calls of the source.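 Rule for the calls, unless noted: active = mean inhibition above 46.68%, the untreated control wells mean plus 3 SD; inactive = the rest.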
How the values were obtained:
[1] = target: Nuclear receptor coactivator 3 (Homo sapiens) (UniProt Q9Y6Q9); test: NCOA3 GAL4-fusion reporter inhibition – cell-based, luminescence, quadruplicate, confirmation (AID 588792;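 active = mean inhibition over 43.08%, the solvent-only control mean plus 3 SD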;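 note: 0% = DMSO treated cells and 100% = gossypol at 36 µM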); settings: HEK293 GAL4-SRC3 luciferase reporter, at 3.6 µM, hits give high values
Chain of Nuclear receptor coactivator 3 (Homo sapiens) (Q9Y6Q9 whole entry, looked up, the tested form may be a part): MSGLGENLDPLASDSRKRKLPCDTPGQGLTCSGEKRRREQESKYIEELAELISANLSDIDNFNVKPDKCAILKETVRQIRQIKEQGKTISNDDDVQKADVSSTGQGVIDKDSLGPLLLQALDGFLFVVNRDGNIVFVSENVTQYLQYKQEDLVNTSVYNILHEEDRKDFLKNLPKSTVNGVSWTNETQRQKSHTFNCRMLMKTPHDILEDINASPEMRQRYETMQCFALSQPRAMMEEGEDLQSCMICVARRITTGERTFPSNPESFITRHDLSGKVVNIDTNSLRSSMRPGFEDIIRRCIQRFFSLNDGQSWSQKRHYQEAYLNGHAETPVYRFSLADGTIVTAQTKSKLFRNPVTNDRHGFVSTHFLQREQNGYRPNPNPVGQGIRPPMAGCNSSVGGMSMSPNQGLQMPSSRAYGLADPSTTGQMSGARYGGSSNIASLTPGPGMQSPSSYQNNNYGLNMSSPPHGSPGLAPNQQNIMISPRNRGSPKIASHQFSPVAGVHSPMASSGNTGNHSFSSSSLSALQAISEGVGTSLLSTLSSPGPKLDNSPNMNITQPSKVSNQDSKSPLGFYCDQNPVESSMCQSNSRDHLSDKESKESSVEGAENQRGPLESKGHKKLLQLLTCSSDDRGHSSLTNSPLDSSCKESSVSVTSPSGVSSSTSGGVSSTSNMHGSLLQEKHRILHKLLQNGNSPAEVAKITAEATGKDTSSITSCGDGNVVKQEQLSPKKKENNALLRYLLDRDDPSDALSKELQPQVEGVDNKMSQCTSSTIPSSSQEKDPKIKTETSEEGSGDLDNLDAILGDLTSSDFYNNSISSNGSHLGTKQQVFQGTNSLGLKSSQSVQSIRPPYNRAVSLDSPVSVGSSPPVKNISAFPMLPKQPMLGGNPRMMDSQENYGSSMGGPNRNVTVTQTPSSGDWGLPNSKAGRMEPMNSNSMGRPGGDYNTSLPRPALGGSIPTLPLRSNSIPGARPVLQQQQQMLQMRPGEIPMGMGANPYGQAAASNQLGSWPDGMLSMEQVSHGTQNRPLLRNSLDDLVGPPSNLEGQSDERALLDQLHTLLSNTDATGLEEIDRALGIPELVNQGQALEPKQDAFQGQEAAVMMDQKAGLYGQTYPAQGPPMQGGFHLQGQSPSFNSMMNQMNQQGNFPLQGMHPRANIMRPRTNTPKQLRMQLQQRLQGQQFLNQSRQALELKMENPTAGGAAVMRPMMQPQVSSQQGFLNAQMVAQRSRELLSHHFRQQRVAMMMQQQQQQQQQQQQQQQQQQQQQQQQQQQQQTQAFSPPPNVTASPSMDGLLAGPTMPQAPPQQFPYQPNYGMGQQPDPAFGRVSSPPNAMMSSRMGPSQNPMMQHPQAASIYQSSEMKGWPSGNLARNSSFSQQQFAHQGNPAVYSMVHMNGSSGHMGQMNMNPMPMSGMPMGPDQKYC

[2] = test system: transactivating tegument protein VP16 (Human herpesvirus 1), Gal4-VP16 luciferase reporter; test: repression of VP16-driven luciferase reporter – cell-based, luminescence, high throughput, counter-screen for SRC3 inhibitor project (AID 588794; in the data active = inhibition above about 30%); settings: mammalian cells, at 3.6 µM, hits give high values
[3] = target: Nuclear receptor coactivator 1 (Homo sapiens) (UniProt Q15788); test: NCOA1 GAL4-fusion reporter inhibition – cell-based, luminescence, quadruplicate, confirmation (AID 588820); settings: HEK293 GAL4-SRC1 luciferase reporter, at 3.6 µM, hits give high values;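 note: 0% = DMSO wells and 100% = gossypol 36 µM treated wells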
Chain of Nuclear receptor coactivator 1 (Homo sapiens) (Q15788 whole entry, looked up, the tested form may be a part): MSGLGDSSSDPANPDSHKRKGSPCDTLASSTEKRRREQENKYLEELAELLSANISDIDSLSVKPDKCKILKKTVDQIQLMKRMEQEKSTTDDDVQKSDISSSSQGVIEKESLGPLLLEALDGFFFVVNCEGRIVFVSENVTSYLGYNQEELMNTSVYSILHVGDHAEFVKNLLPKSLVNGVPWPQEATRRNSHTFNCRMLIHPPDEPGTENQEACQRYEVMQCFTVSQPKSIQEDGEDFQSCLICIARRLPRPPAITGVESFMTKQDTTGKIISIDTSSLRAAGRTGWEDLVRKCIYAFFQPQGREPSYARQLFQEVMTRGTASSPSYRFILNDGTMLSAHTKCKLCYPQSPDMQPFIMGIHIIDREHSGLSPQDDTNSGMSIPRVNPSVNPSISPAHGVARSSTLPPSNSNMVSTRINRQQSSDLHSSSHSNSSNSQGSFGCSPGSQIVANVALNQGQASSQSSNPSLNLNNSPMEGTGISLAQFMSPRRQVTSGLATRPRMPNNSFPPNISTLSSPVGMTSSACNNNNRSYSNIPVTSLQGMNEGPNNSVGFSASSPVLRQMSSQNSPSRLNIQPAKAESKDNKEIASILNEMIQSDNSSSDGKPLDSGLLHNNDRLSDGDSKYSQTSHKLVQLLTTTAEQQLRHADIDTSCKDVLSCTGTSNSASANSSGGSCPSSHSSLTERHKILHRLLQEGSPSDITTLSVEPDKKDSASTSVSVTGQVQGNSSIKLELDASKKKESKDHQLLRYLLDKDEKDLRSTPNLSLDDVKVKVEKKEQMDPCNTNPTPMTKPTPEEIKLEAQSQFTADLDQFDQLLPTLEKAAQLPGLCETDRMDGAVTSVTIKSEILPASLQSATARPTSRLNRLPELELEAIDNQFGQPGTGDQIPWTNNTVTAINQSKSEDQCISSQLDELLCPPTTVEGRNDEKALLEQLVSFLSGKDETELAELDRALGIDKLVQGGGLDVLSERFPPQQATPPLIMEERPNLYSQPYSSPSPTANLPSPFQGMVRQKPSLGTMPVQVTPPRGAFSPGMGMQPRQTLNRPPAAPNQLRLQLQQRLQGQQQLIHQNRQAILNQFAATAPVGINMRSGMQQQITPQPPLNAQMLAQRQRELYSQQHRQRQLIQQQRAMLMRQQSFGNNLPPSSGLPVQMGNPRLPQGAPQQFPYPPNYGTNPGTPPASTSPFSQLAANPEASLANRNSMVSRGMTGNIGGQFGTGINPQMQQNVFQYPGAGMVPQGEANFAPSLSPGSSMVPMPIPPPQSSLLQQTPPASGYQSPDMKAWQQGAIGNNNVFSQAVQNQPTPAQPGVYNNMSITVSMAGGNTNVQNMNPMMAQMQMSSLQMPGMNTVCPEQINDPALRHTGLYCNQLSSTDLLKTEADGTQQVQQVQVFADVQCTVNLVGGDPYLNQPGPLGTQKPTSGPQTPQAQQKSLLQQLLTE

[4] = repression of VP16-driven luciferase reporter – cell-based, luminescence, high throughput, counter-screen for SRC1 inhibitor project (AID 588824; in the data active = inhibition above about 25%); settings: cell-based VP16 transactivation luciferase luminescence; at 3.6 µM; hits give high values
[5] = test system: transactivating tegument protein VP16 (Human herpesvirus 1); test: compounds suppressing VP16-driven luciferase signal – cell-based, luminescence, single concentration, counter-screen for SRC2 inhibitor project (AID 652007; in the data active = inhibition above about 36%); settings: cell-based VP16 transactivation luciferase reporter, at 8.9 µM, hits give high values
[6] = target: Nuclear receptor coactivator 2 (Homo sapiens) (UniProt Q15596); test: inhibition of GAL4-SRC2 driven luciferase expression – cell-based, luminescence, HEK293, triplicate, confirmation (AID 652008;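 active = mean inhibition above 46.5%, the solvent-only control mean plus 3 SD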;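 note: 0% = DMSO-treated cells and 100% = Gossypol at 36 µM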); settings: HEK293 GAL4-SRC2 luciferase reporter, at 8.9 µM, hits give high values
Chain of Nuclear receptor coactivator 2 (Homo sapiens) (Q15596 whole entry, looked up, the tested form may be a part): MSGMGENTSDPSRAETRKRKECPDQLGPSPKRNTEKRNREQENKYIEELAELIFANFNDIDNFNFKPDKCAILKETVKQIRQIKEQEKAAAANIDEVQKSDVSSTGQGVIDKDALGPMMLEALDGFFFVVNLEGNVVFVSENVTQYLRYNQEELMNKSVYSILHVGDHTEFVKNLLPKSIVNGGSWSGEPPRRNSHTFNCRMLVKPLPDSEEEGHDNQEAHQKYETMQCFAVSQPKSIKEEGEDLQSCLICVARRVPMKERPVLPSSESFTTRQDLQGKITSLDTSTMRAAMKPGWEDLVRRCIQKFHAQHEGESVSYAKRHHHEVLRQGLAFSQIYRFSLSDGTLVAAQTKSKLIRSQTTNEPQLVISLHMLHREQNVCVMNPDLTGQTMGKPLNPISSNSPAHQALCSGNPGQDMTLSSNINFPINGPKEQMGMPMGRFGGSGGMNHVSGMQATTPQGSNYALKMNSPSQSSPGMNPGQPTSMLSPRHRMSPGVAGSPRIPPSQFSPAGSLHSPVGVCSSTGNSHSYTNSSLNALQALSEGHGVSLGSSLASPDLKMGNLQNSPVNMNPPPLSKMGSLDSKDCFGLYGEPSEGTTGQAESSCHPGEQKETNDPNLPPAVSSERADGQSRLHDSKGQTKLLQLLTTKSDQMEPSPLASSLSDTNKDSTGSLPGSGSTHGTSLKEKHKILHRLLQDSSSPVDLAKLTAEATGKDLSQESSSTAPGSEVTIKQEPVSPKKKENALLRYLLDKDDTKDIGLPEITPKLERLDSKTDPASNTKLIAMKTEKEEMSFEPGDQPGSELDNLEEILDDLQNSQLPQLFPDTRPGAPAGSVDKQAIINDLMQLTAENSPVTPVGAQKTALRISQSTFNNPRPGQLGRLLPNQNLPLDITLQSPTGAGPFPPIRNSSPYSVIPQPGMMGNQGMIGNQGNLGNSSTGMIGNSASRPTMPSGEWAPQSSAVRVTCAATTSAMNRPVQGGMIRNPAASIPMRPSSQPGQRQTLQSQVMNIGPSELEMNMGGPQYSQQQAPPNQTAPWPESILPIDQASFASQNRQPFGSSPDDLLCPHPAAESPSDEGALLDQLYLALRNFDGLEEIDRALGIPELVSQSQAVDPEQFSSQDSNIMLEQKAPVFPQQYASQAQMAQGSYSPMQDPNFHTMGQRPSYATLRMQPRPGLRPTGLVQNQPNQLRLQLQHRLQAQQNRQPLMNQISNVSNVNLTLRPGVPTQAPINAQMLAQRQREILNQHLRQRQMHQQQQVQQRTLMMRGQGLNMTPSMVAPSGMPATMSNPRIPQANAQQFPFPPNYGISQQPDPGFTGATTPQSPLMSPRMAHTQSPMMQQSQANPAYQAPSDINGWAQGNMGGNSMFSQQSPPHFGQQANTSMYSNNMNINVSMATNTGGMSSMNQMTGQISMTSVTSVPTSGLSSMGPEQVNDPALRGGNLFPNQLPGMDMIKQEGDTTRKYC

Measured: inhibition

COc1ccc(-n2c(C)c([N+](=O)[O-])c3ccc(O)c(CN4CCCCC4)c32)cc1
active: [1] 47.4% | [2] 30.5% | [3] 54.9% | [4] 39.5% | [6] 48.4%
inactive: [5] 4.57%

CN(C)C=Nc1ncc2c3ccccc3n(CCN(C)C)c2c1C#N
active: [1] 48.6% | [2] 29.9% | [3] 48.9% | [4] 33.2%
inactive: [5] -1.55% | [6] 9.25%

C(=N\Nc1ccc2ccccc2n1)/c1ccc2c(c1)OCCO2
active: [5] 44.3% | [6] 83.2%
inactive: [1] 34.6% | [2] 24.2% | [3] -49.9% | [4] -11.3%

O=C(/C=C/c1ccccc1)CC(O)(c1ccccc1)C(F)(F)F (centres undefined)
active: [2] 31% | [4] 45.9%
inactive: [1] 38.5% | [3] 12.9% | [5] 21.8% | [6] 32.7%

C=C1C(=O)[C@@]23[C@H](O)C[C@@H]4C(C)(C)CC[C@H](O)[C@@]4(C)[C@@H]2CC[C@@H]1[C@H]3O
inactive: [1] 28.5% | [3] -18% | [5] 33.9%
active: [2] 49.6% | [4] 46.2% | [6] 66.4%

COc1ccc(-c2cc(=O)oc3cc(OC(=O)C4CCCCC4)c(Cl)cc23)cc1
inactive: [5] -4.78% | [6] 37.4%
active: [1] 59.4% | [2] 38.7% | [3] 56% | [4] 41.2%

N#CC(C#N)c1ccnc2ccccc12
inactive: [5] 4.65% | [6] 36.4%
active: [1] 66.9% | [2] 40.6% | [3] 64.1% | [4] 38.3%

Nc1ccc2c(c1)OC1(CCCC1)O2
inactive: [1] 10.9% | [2] 4.56% | [3] -18.7% | [4] 15.4% | [5] -13% | [6] 45.4%

Cc1ccc(C(=O)CN2C(=O)c3ccccc3S2(=O)=O)cc1
inactive: [1] 31.6% | [3] -23.7%
active: [2] 48.8% | [4] 41.4% | [5] 65% | [6] 61.9%

CCCN(CC(=O)Nc1ccccc1C)C(=O)CCl
active: [1] 74.9% | [2] 48.1% | [3] 48.8% | [4] 53.4% | [5] 65.6% | [6] 75.8%

Cc1cc(/C=N/Nc2ncnc(N)c2[N+](=O)[O-])c(C)n1-c1ccccc1
active: [6] 61.2%
inactive: [1] 26% | [2] 12.4% | [3] -28.1% | [4] -10.1% | [5] 23.9%

CC(=O)c1sc(NC(=O)C2(F)C(F)(F)C(F)(F)C(F)(F)C(F)(F)C2(F)F)nc1C
active: [1] 66.5% | [2] 79% | [3] 60.4% | [4] 84.5%
inactive: [5] 4.16% | [6] 23.9%

Cc1nnc(-c2ccccc2)c(=O)n1/N=C/c1c(O)ccc2ccccc12
active: [2] 55% | [3] 57% | [4] 62.6%
inactive: [1] 40.6% | [5] -12.9% | [6] 23.1%

CS(=O)(=O)Nc1ccc(-c2cnc3cccnn23)cc1
inactive: [5] -12.1% | [6] 45.8%
active: [1] 67.9% | [2] 41.6% | [3] 57.5% | [4] 51.7%

CC(=O)c1cccc(-c2csc3ncnc(Sc4nnnn4C)c23)c1
inactive: [1] 33% | [2] 20.4% | [3] 6.55% | [5] 24% | [6] 15.9%
active: [4] 30.8%

CCN(CC)Cc1c(O)ccc2c([N+](=O)[O-])c(C)n(-c3ccc(OC)cc3)c12
inactive: [5] 15.8% | [6] 41.4%
active: [1] 69% | [2] 50.9% | [3] 68.7% | [4] 54.7%

COc1cncc(-c2cnc3sc(NCCc4ccccn4)nn23)c1
active: [1] 56.8% | [2] 33.6% | [3] 48.4% | [4] 30.6% | [6] 50.2%
inactive: [5] 3.51%

CNc1ccc2ncc(-c3ccc(OC)c(OC)c3)n2n1
inactive: [5] -12.4% | [6] 37.3%
active: [1] 80.1% | [2] 63.1% | [3] 75.4% | [4] 60.1%

COc1ccc2[nH]c(=O)c3c(c2c1)OC(C)(C)C=C3
inactive: [5] 9.64%
active: [1] 77.6% | [2] 41.7% | [3] 69.9% | [4] 44% | [6] 51.3%

Reference: PubChem BioAssay
